Screening data deposited in PubChem by National Center for Advancing Translational Sciences (NCATS).
Only some compounds are listed: those with a hit (about 5.9% of all), similar ones and a draw of the others.
TrxR1 inh: inhibitors of rat thioredoxin reductase 1. Potency, µM (titrated, usually from 114 µM), usual class: inhibitors. 1% of 390,000 active. AID 588453. recombinant rTrxR1, NADPH fluorescence consumption, selenite substrate; note: nearly all actives have a fitted effect of over 65% in size
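Rat TrxR1 (90 nM in the dispensed reagent) was pre-reduced with 400 uM NADPH for 5 min at room temperature, then incubated with compound for 15 min. After 400 uM selenite was added, NADPH fluorescence (Ex 340/Em 450 nm) was followed for 8 min.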
GALK inh: galactokinase (human) inhibition | P51570 | 0.007% of 270,000 active | Potency, µM (titrated, usually from 57.5 µM), usual class: inhibitors | Purified GALK, Kinase-Glo residual ATP luminescence
Target sequence (P51570 whole entry, looked up): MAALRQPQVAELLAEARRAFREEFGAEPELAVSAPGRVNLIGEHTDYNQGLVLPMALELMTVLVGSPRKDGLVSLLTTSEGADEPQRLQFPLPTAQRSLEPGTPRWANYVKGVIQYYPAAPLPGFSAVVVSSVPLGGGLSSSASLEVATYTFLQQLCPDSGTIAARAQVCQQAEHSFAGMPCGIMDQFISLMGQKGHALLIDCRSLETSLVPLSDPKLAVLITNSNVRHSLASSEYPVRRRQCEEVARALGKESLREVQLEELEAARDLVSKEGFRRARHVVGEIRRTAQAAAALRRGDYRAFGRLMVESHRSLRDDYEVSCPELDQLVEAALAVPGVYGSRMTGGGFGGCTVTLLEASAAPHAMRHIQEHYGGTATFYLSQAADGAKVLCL
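5 nM enzyme, 35 uM ATP, 100 uM galactose, 20 mM HEPES pH8.0, 5 mM MgCl2; 1 h RT; residual ATP by Kinase-Glo Plus luminescence, qHTS format.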
TrxR1 substrate: rat thioredoxin reductase 1 substrate activity; O89049; purified TrxR1 substrate turnover, NADPH consumption readout; Potency, µM (doses to about 114 µM); 0.01% of 390,000 active; note: nearly all actives have a fitted effect of over 50% in size
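Rat TrxR1, dispensed at 90 nM, was prereduced with 400 uM NADPH (final) for 5 min at ~22 deg C, then incubated with compound 15 min before 400 uM selenite. A first-read NADPH fluorescence drop versus no-compound background flagged substrates.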
Coupling enz: inhibits coupling enzyme system, counter-screen for aldolase hits. activity change, negative = inhibition, % at 58.2 µM, hits read low. coupling enzyme system counterscreen, AmpLite Red fluorescence. 0.67% of 290,000 active. AID 2472; in the data active = activity change below about -30%
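Fluorescence at 525 nm excitation and 598 nm emission measured inhibition of the coupled detection system without aldolase. Compounds (at 57.5 uM final) were preincubated 10 min at room temperature with coupling enzyme reagent before a 20 min substrate/AmpLite Red step.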
VP16 counter: Gal4-VP16 reporter inhibition counter-screen | 3.5% of 310,000 active | Drosophila S2 Gal4-VP16 UAS-luciferase, luminescence, 20 h | Potency, µM (highest dose often 53.6 µM), actives largely listed as inhibitors | AID 2546;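 note: Gal4-VP16 expression switched on by copper sulfate through the metallothionein promoter; nearly all actives have a fitted effect of over 50% in size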
RORgamma inh: blocks mouse ROR gamma transcriptional activity | P51450 | Drosophila S2 Gal4-RORgamma UAS-luciferase reporter, 20 h | Potency, µM (series often up to 53.6 µM), usual class: inhibitors | 5.4% of 310,000 active; note: nearly all actives have a fitted effect of over 60% in size
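Luminescence from a UAS-regulated Photinus luciferase reporter in stably transfected Drosophila Schneider cells is measured; decreased signal marks ROR gamma inhibition. Fusion expression is induced by 700 uM copper sulfate for 20 hr.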
Numbers stand for hits; n = inactive; u = inconclusive; x = no result shown; ! = a repeat was not active; [ ] = another dose, or the depositor's remark. Unless noted, calls come from the whole dose curve; as a rule, active = well fitted curve in the direction sought with a large enough effect; inconclusive = small, poorly fitted or top-dose-only effect, or another doubt; inactive = no such curve, though single readings can be large; an effect the other way counts as inactive or inconclusive.

SMILES | TrxR1 inh | GALK inh | TrxR1 substrate | Coupling enz | VP16 counter | RORgamma inh
CC(=O)c1cccc(NC(=O)c2ccc(-c3ccccc3[N+](=O)[O-])o2)c1 | n | n | n | -59 | 7.1µM | u
CCOC(=O)NC1(NC2CCCCC2)Oc2ccccc2O1 | 32µM | n | n | n | n | u
O=C(N/N=C/c1cccc2ccccc12)c1cccnc1 | n | n | n | n | n | n
Cc1ccc(NC(=O)C2CSC3(C)CCC(=O)N23)cc1S(=O)(=O)N1CCOCC1 (stereo not drawn) | n | x | n | x | x | x
COc1ccc(Nc2cc(C)nc3ncnn23)cc1 | n | x | n | x | x | x
CC(C)(C)c1ccc(C(=O)N2CCNCC2)cc1 | n | n | n | n | n | n
COCCn1c(C)cc(C(=O)COC(=O)c2ccc[nH]c2=O)c1C | n | n | n | n | 3.5µM | 4.5µM
C1=Cc2ccccc2/C1=C(\Cc1ccncc1)Oc1ccncc1 | n | x | n | x | x | x
NNC(=O)Nc1cccc(C(F)(F)F)c1 | n | n | n | n | n | n
O=C(CN(CCc1ccccc1)C(=O)CNS(=O)(=O)c1ccccc1)NCc1ccco1 | n | n | n | n | n | n
Cc1ccc(C2=NOC(c3nnc(-c4ccccc4)o3)C2)cc1 (stereo not drawn) | n | x | n | x | x | x
Cc1ccccc1/C=c1\s/c(=C\C(=O)C(C)(C)C)[nH]c1=O | n | n | n | n | 0.89µM | u
Cn1ncc(Cl)c1C(=O)NC(=S)Nc1sc2c(c1C#N)CCCCC2 | u | n | n | n | u | 11.2µM
CN1CCN(S(=O)(=O)c2ccc(NC(=S)NC(=O)c3ccccc3)cc2)CC1 | n | n | n | n | n | u
COc1ccc(CCNC(=O)c2ccc3c(c2)nc2n3CCC(C)C2)cc1OC (stereo not drawn) | n | x | n | x | x | x
COC(=O)c1nn(-c2ccc(OC)cc2)c(=O)cc1NN | n | n | n | -43 | n | n
O=S(=O)(c1ccc(Cl)c(NC(=S)N/N=C/c2ccc(O)cc2)c1)N1CCOCC1 | n | n | n | n | 6.3µM | 10µM
Cc1cccc(C)c1Nc1nnc(SCC(=O)c2ccc(Br)s2)s1 | n | n | n | n | n | n
Cc1ccc(OCC(=O)Nc2ccccc2F)cc1 | n | x | n | x | x | x
CCOC(=O)c1ccccc1NC(=S)N1CCC(C)CC1 | n | n | n | n | u | 12.6µM
COc1ccc(NCc2nc3ccccc3n2CCOc2ccc(C)cc2)cc1 | n | x | n | n | u | 20µM
CCC(C)(C)NC(=O)CN(C(=O)CNS(=O)(=O)c1ccccc1)c1ccccc1 | n | n | n | n | n | n
Cc1[nH]n(-c2ccccc2)c(=O)c1C=NCc1ccncc1 | n | n | n | n | n | n
CC(=O)C1=C(O)C(=O)N(CCN2CCOCC2)C1c1ccccc1 (stereo not drawn) | 50µM | n | n | n | n | n
O=C(Nc1ccc(NC(=O)c2ccco2)nc1)c1ccco1 | n | n | n | n | n[10 µM] | 7.9µM
SMILES | TrxR1 inh | GALK inh | TrxR1 substrate | Coupling enz | VP16 counter | RORgamma inh
Nc1ccccc1N=Cc1ccc(-c2cccc(Cl)c2)o1 | u | n | n | n | 13µM | u
CCOC(=O)c1c(NC(C)=O)sc(/C(C)=N/Nc2ccc(C(=O)O)cc2)c1C | n | x | n | n | u | 11µM
COc1cccc2c1C(=O)c1c(O)c3c(c(O)c1C2=O)C[C@](O)(C(=O)CO)C[C@@H]3O[C@H]1C[C@H](N)[C@@H](O)[C@H](C)O1 | x | x | x | x | n | n[10 µM]
CCOC(=O)/C=C/c1cnn(-c2ccccc2)c1 | n | n | n | n | u | u
CC1CCN(C(=O)/C(=C\c2cccs2)NC(=O)c2ccccc2)CC1 | n | n | n | n | 17.8µM | 2.82µM
Cc1cc(C(=O)CN2C(=O)c3ccccc3S2(=O)=O)c(C)n1CC1CCCO1 (stereo not drawn) | n | n | n | n | 8.9µM | 2.2µM
Cc1ccc(-n2c(C)cc(C(=O)COC(=O)c3ccc[nH]c3=O)c2C)cc1 | n | n | n | n | x | 11µM
COc1cc(-c2cc(C(=O)Nc3ccc(S(=O)(=O)Nc4ncccn4)cc3)c3ccccc3n2)cc(OC)c1OC | n | n | n | n | 11µM | n
CN(Cc1cccnc1)C(=O)c1cc(COc2ccc3c(c2)CCCC3)on1 | n | n | n | n | u | u
Cc1cccc(N2C(=S)N=C(Nc3c(C)cccc3C)C23CCOC(C)(C)C3)c1 (stereo not drawn) | n | n | n | n | n | n
CCC(=O)N(Cc1ccco1)C1CC(=O)N(c2ccccc2)C1=O (stereo not drawn) | n | x | n | n | n | n
Cc1ccc(S(=O)(=O)N(C)C)cc1NC(=O)COC(=O)c1sc2cc(Cl)ccc2c1Cl | 35.5µM | n | n | n | n | n
COc1ccc(OC)c(C2C(C(C)=O)=C(O)C(=O)N2CCN2CCOCC2)c1 (stereo not drawn) | n | n | n | n | n | n
CC1=NN(c2ccc(C)cc2)C(=O)/C1=C\C=C\c1ccccc1 | n | x | n | n | u | u
Cc1cccc(/C=N/NC(=O)c2cc(C)nc3ccccc23)n1 | n | n | n | x | u | 11µM
S=C(NCCc1ccccc1)NN=C1CCCCCC1 | n | n | n | n | n | n
C=CCOc1c(CNc2ccc(S(N)(=O)=O)cc2)cccc1OC | n | n | n | n | n | n
CN(N)c1nc(-c2ccccc2)cc(-c2ccccc2)n1 | n | n | n | n | u | 13µM
Cc1ccc(-n2cc[nH]c2=S)c(C)c1 | n | n | n | n | u | 10µM
C/C(=N\NC(=O)Cc1ccccc1)c1cccnc1 | n | n | n | x | n | n
COc1ccccc1C(=O)N/N=C(\C)c1ccc(NC(=O)Cc2ccccc2)cc1 | n | n | n | x | 7.9µM | n
CC(NC(=O)c1ccc2c(c1)C(=O)N(Cc1cccnc1)C2=O)c1ccccc1 (stereo not drawn) | n | n | n | x | n | n
CC(C)(C)c1ccc(C(=O)NNC(=S)NCC2CCCO2)cc1 (stereo not drawn) | n | n | n | n | u | 4µM
COc1ccccc1C=NN1C(=O)CSC1=S | n | x | n | x | x | x
O=C(Nc1nnc(-c2cccnc2)o1)c1cccc([N+](=O)[O-])c1 | x | n | x | n | 1.1µM | 0.79µM
O=C(O)CSc1cc(NS(=O)(=O)c2ccc(Br)cc2)c2ccccc2c1O | u | n | n | -44 | n | n
Cc1ccc(S(=O)(=O)N(C)C)cc1NC(=O)COC(=O)CCCOc1ccccc1 | n | n | n | n | n | n
